Of roughly 7,900 targets only a part is listed; those with a hit were picked by preference. About 0.6% of all pairs of compound and target were hits. Unmarked numbers belong to inactive results.
Tests used:
Experiment in all cases: log2 fold change, soluble protein after heating vs DMSO (PISA); higher = thermal stabilisation; K562 cells, 10 uM, 30 min; active = over 0.2 and 3.5 SD of the protein, either way, in both replicates (recomputed)
[1] = compound: C1=CC=C(C=C1)[C@H](COC2=CC3=C(C=C2)NC(=O)N3)NC(=O)C4=CC=CN(C4=O)CC5=CC(=C(C=C5)F)F
Summary of the method: (§1)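 For each measurement, 10 μM compound was applied for 30 min to K562 cells at 2×10^6 cells/mL. Aliquots were heated for 3 min across 48°C-58°C, pooled, and extracted in PBS with 0.5% NP-40 at 4°C; the supernatant after 21,000xg for 90 min was soluble protein. This was quantified by TMTpro 16plex LC-MS/MS with channel sums equalised, and thermal stability was reported relative to control samples from duplicates, on a log2 fold-change scale.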

[2] = compound: CC1=C(SC2=C1C(=N[C@H](C3=NN=C(N32)C)CC(=O)N)C4=CC=C(C=C4)Cl)C
Summary of the method: as §1

[3] = compound: CC1=C2C(=CC=C1)N=C(N(C2=O)C3=CC=CC=C3C)CN4C=NC5=C(N=CN=C54)N
Summary of the method: as §1

[4] = compound: Cc1sc2c(c1C)C(c1ccc(Cl)cc1)=N[C@@H](CC(=O)OC(C)(C)C)c1nnc(C)n1-2
Summary of the method: as §1

[5] = compound: c1ccc([C@@H]2C[C@H]2NC2CCNCC2)cc1
Summary of the method: as §1

Sequence of UniProt P14618 (P14618 whole entry, looked up): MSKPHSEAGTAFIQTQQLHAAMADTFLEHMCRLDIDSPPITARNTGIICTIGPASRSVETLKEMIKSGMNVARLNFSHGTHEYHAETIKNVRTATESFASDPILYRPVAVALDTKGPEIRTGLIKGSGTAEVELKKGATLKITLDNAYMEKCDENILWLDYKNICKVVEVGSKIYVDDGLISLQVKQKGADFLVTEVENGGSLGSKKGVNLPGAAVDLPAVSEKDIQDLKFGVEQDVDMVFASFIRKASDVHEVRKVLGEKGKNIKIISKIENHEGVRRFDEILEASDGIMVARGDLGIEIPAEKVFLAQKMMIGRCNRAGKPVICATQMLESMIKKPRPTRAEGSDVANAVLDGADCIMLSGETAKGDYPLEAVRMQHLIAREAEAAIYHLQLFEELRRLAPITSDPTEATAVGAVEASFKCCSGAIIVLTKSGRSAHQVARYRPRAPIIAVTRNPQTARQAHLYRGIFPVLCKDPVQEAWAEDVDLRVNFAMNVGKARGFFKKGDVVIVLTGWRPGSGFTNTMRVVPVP
Sequence of UniProt Q9H0R6 (Q9H0R6 whole entry, looked up): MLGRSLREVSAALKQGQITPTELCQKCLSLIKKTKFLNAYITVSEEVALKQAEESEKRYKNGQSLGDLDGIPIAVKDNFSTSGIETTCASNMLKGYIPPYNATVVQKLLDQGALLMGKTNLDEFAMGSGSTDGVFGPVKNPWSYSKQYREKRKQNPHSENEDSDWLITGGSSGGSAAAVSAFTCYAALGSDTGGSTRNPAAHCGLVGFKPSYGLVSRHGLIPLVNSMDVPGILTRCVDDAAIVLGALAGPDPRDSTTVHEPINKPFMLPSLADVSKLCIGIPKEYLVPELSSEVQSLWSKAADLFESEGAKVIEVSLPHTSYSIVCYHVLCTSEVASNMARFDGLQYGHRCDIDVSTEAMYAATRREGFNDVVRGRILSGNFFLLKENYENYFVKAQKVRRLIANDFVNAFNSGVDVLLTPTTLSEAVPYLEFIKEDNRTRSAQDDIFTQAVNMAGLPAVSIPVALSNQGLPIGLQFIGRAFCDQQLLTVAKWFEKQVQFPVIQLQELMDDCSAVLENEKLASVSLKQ
Sequence of UniProt O14974 (O14974 whole entry, looked up): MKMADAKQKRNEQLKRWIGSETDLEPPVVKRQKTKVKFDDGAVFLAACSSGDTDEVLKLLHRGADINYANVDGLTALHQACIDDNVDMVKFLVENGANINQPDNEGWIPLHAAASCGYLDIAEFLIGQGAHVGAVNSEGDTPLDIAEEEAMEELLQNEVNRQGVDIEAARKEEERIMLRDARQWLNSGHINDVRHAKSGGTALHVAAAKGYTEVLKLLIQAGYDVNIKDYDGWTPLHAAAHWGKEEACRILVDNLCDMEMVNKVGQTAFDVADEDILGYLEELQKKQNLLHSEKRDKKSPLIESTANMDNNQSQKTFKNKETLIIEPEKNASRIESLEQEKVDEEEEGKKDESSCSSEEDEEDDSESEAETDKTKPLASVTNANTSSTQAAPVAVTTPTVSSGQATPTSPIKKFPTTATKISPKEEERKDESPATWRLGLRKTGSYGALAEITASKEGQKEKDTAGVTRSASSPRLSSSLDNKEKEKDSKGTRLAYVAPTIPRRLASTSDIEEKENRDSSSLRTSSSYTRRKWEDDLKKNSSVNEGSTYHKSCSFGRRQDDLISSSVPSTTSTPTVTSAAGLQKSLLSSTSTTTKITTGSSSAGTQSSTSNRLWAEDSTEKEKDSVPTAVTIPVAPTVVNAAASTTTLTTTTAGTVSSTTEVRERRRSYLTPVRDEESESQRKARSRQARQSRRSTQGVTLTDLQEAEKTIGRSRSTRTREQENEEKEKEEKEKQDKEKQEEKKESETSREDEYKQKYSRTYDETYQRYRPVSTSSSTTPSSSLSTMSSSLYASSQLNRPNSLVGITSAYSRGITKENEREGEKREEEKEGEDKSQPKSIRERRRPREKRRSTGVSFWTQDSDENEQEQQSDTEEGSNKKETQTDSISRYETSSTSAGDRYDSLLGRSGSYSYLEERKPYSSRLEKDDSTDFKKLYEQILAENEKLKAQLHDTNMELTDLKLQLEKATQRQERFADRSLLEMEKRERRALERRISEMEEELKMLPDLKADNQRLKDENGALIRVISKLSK
Sequence of UniProt O00231 (O00231 whole entry, looked up): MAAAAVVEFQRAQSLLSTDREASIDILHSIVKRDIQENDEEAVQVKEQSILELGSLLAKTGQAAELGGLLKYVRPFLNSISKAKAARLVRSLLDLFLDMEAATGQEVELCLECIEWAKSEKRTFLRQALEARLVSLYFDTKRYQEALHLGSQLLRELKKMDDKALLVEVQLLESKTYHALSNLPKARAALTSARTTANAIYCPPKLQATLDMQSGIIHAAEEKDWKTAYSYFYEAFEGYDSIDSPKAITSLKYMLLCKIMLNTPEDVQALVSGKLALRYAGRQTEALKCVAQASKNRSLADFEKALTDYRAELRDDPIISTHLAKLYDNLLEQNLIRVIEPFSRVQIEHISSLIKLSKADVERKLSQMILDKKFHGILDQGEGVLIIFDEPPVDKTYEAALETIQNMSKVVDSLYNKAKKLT
Sequence of UniProt Q15008 (Q15008 whole entry, looked up): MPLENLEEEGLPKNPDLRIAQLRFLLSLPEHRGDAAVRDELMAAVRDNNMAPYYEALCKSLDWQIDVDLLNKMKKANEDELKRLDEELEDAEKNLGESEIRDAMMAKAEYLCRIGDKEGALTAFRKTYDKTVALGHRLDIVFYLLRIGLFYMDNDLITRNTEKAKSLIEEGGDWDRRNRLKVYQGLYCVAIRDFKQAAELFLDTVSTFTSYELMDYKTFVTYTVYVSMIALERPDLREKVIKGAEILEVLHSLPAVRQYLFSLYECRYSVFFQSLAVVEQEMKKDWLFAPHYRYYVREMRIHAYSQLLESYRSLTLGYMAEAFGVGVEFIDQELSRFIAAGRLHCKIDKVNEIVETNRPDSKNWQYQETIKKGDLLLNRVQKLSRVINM
Sequence of UniProt Q8N5Y8 (Q8N5Y8 whole entry, looked up): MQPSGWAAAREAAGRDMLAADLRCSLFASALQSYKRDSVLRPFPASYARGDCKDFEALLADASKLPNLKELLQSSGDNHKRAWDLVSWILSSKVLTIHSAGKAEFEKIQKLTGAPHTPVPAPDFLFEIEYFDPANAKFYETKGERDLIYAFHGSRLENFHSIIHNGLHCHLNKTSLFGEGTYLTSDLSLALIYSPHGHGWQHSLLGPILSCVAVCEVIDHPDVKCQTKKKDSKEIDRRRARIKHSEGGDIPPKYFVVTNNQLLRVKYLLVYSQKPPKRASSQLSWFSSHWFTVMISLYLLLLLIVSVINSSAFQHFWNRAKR
Sequence of UniProt O95453 (O95453 whole entry, looked up): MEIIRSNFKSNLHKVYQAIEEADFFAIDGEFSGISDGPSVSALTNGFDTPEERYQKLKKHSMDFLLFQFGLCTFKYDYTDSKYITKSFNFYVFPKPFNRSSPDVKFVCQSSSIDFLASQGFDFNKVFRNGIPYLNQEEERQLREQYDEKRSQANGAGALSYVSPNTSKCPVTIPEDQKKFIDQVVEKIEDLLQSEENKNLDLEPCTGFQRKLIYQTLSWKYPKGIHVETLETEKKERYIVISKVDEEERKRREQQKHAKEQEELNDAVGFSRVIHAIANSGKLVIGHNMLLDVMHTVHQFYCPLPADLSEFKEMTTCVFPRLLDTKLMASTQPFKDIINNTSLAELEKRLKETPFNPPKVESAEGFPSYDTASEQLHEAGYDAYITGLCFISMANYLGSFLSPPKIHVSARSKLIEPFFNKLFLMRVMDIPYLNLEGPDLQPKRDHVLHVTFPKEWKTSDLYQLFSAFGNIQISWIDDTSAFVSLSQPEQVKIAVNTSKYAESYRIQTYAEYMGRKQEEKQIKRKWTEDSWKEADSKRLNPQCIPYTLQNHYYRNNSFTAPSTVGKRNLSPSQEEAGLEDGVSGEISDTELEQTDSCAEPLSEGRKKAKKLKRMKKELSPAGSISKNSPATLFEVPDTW
Sequence of UniProt Q8N8N7 (Q8N8N7 whole entry, looked up): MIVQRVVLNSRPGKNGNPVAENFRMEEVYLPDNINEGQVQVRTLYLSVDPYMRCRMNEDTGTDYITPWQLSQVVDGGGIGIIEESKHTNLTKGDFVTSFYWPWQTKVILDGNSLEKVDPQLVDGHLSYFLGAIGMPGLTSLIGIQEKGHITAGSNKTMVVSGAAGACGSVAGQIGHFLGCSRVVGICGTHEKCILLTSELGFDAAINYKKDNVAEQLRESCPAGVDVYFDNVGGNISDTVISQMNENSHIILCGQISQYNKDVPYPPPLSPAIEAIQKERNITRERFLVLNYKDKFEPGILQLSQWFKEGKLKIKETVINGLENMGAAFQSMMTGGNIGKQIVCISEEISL
Sequence of UniProt Q9UKL6 (Q9UKL6 whole entry, looked up): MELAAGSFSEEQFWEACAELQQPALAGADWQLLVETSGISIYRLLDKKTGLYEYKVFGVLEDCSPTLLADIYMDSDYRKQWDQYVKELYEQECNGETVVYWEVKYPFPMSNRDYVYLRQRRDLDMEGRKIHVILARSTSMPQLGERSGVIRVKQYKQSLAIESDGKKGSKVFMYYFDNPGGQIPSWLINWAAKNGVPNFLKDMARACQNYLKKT
Sequence of UniProt P41247 (P41247 whole entry, looked up): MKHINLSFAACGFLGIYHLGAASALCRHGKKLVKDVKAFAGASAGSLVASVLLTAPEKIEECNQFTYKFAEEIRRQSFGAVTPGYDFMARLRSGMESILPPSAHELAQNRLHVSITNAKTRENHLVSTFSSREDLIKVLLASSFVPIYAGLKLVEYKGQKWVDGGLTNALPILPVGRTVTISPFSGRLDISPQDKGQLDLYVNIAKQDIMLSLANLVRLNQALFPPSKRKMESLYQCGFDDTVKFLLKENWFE
Sequence of UniProt Q96A00 (Q96A00 whole entry, looked up): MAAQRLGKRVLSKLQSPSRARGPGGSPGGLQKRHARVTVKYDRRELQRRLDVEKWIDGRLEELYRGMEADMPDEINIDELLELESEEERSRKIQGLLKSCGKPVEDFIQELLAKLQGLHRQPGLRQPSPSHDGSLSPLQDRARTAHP

| Target | log2 fold change [1] | log2 fold change [2] | log2 fold change [3] | log2 fold change [4] | log2 fold change [5] |
| --- | --- | --- | --- | --- | --- |
| PMPCA (UniProt Q10713) | -0.015 | 0.121 | 0.06 | 0.018 | -0.047 |
| PLCB3 (UniProt Q01970) | -0.019 | -0.015 | 0 | -0.048 | -0.062 |
| PSMD11 (UniProt O00231) | 0.043 | -0.049 | -0.053 | -0.017 | 0 |
| PRPF40A (UniProt O75400) | -0.008 | 0.016 | 0.123 | -0.022 | 0.037 |
| PSMD6 (UniProt Q15008) | 0.019 | -0.088 | -0.116 | -0.006 | 0.001 |
| PTPN12 (UniProt Q05209) | 0.035 | 0.034 | 0.091 | 0.024 | 0.015 |
| PRIM1 (UniProt P49642) | -0.149 | -0.033 | 0.053 | 0.033 | 0.01 |
| PIKFYVE (UniProt Q9Y2I7) | -0.077 | 0.106 | 0.111 | 0.068 | -0.009 |
| PPP1R35 (UniProt Q8TAP8) | 0.01 | 0.006 | 0.067 | 0.03 | 0.362 (active) |
| PARN (UniProt O95453) | -0.018 | 0.059 | 0.071 | -0.028 | 0.025 |
| PTGR2 (UniProt Q8N8N7) | 0.004 | 0.055 | 0.581 (active) | -0.043 | -0.091 |
| PPP1R12A (UniProt O14974) | 0.005 | 0.057 | 0.047 | 0.035 | -0.008 |
| QRSL1 (UniProt Q9H0R6) | -0.01 | 0.142 | 0.147 | 0.05 | 0.041 |
| PLIN2 (UniProt Q99541) | -0.063 | -0.006 | 0.093 | 0.004 | 0.015 |
| PNPLA4 (UniProt P41247) | 0.068 | 0.158 | 0.042 | 0.099 | 0.178 |
| PDS5A (UniProt Q29RF7) | -0.34 | 0.066 | 0.096 | 0.038 | -0.105 |
| PISD (UniProt Q9UG56) | 0.002 | -0.024 | 0.079 | -0.011 | 0.043 |
| PARP16 isoform 3 (UniProt Q8N5Y8) | -0.019 | -0.019 | 0.012 | -0.041 | 0.001 |
| PSMC2 (UniProt P35998) | 0.031 | -0.085 | -0.092 | 0.002 | 0.001 |
| PRKAR2A (UniProt P13861) | 0.044 | 0.046 | 0.054 | 0.018 | -0.003 |
| PTDSS1 (UniProt P48651) | -0.027 | -0.072 | -0.115 | 0.042 | 0.017 |
| PLD3 (UniProt Q8IV08) | 0.022 | 0.058 | 0.033 | 0.017 | 0.009 |
| PPP1R14A (UniProt Q96A00) | 0.011 | 0.009 | -0.002 | 0.061 | -0.013 |
| PKM (UniProt P14618) | -0.008 | 0.032 | 0.004 | -0.005 | 0.026 |
| PCTP (UniProt Q9UKL6) | -0.033 | -0.101 | 0.028 | -0.023 | 0.018 |

— the supplement of paper PMC10849652
